Laboratory results reported in PubChem BioAssay (EPA / NIEHS).
Calls of active or inactive are those of the source. The calls were made as follows: active = hit-call score of the fitted dose curve at least 0.9, where 1 is the maximum; inactive = score below 0.9.

Columns and labels:
Conditions in all cases: mRNA level, 48 h; actives raise or lower the signal
[1] = read-out: Bcl-2 (BAD) gene, BAD (gene 572); experiment: LTEA_HepaRG_BAD: Life Technologies and Expression Analysis (LTEA) Assay for Bcl-2 (BAD) gene using HepaRG (AID 2283469)
How it was run: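 Differentiated human HepaRG cells in serum-free induction medium were exposed in duplicate for 48 h to eight concentrations (top 100 uM, half-log steps, 0.5% DMSO). BAD mRNA was quantified by qRT-PCR normalised to ACTB, GAPDH and POLR2A, with bidirectional fitting versus DMSO.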

[2] = read-out: adenosine kinase (ADK) gene, ADK (gene 132); experiment: LTEA_HepaRG_ADK: Life Technologies and Expression Analysis (LTEA) Assay for adenosine kinase (ADK) gene using HepaRG (AID 2283471)
How it was run: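 Following 48 h exposure of HepaRG cells in 0.5% DMSO (top concentration 100 uM, duplicate wells), ADK mRNA induction or suppression was measured by qRT-PCR, normalised to ACTB/GAPDH/POLR2A, and fitted bidirectionally relative to vehicle.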

[3] = read-out: Alpha-fetoprotein (AFP) gene, AFP (gene 174); experiment: LTEA_HepaRG_AFP: Life Technologies and Expression Analysis (LTEA) Assay for Alpha-fetoprotein (AFP) gene using HepaRG (AID 2283472)
How it was run: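 HepaRG, single lot; 48 h post-plating -> serum-free induction medium; cpd 8-pt, 100 uM top, half-log, 0.5% DMSO, duplicate, 48 h. RNA -> qRT-PCR AFP, norm ACTB/GAPDH/POLR2A. Bidirectional fit vs DMSO.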

BCL2L11 (gene 10018) = experiment: LTEA_HepaRG_BCL2L11: Life Technologies and Expression Analysis (LTEA) Assay for Bcl-2 (BCL2L11) gene using HepaRG (AID 2283473)
How it was run: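 Read-out is BCL2L11 transcript level by qRT-PCR, normalized to three housekeeping genes and fitted bidirectionally against 0.5% DMSO vehicle. HepaRG cells received chemicals for 48 h in serum-free induction medium, 100 uM down in half-log dilutions.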

[4] = read-out: Apolipoprotein A-V (APOA5) gene, APOA5 (gene 116519); experiment: LTEA_HepaRG_APOA5: Life Technologies and Expression Analysis (LTEA) Assay for Apolipoprotein A-V (APOA5) gene using HepaRG (AID 2283474)
How it was run: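 Readout is APOA5 transcript level by qRT-PCR on Fluidigm dynamic arrays, normalized to three housekeeping genes. HepaRG cultures received chemicals for 48 h at up to 100 uM (half-log steps, 0.5% DMSO), with gain or loss scored relative to DMSO.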

[5] = read-out: Apoptosis regulator Bcl-2 (Homo sapiens) (UniProt P10415); experiment: LTEA_HepaRG_BCL2: Life Technologies and Expression Analysis (LTEA) Assay for Bcl-2 gene using HepaRG (AID 2283475)
How it was run: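 HepaRG, plated 48 h then switched to serum-free induction medium; dosed 48 h, 8 conc. (max 100 uM, half-log steps), duplicate, 0.5% DMSO. Lysis in RLT, RNA isolated, TaqMan qRT-PCR for BCL2; ACTB/GAPDH/POLR2A normalisation; bidirectional fit vs DMSO.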

[6] = read-out: Bcl-2 (BID) gene, BID (gene 637); experiment: LTEA_HepaRG_BID: Life Technologies and Expression Analysis (LTEA) Assay for Bcl-2 (BID) gene using HepaRG (AID 2283476)
How it was run: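 Transcript levels of BID, measured by qRT-PCR and normalized to three housekeeping genes, were fitted bidirectionally against DMSO controls. Cells were HepaRG, dosed 48 h at up to 100 uM.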

Caspase-3 (Homo sapiens) = Caspase-3 (Homo sapiens) (UniProt P42574); experiment: LTEA_HepaRG_CASP3: Life Technologies and Expression Analysis (LTEA) Assay for cysteine-aspartic acid protease (CASP3) using HepaRG (AID 2283477)
Sequence of Caspase-3 (Homo sapiens) (P42574 whole entry, looked up): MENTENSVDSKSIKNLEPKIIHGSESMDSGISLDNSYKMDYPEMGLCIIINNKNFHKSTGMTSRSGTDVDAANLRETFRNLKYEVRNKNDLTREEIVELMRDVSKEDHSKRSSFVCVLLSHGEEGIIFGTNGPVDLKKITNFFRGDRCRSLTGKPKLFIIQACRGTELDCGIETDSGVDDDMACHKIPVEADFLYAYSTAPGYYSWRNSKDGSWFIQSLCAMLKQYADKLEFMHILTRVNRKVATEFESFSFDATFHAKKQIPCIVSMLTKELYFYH
How it was run: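 Read-out is CASP3 mRNA level by TaqMan qRT-PCR in human HepaRG cells after 48 h chemical exposure. Eight half-log concentrations topping at 100 uM were tested in 0.5% DMSO; gain or loss was fitted relative to DMSO.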

[7] = read-out: Cytochrome P450 (CYP24A1), CYP24A1 (gene 1591); experiment: LTEA_HepaRG_CYP24A1: Life Technologies and Expression Analysis (LTEA) Assay for Cytochrome P450 (CYP24A1) using HepaRG (AID 2283478)
How it was run: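 HepaRG, 48 h chemical exposure, 8-pt half-log CRC from 100 uM, 0.5% DMSO vehicle, duplicates. Endpoint: CYP24A1 mRNA by Fluidigm TaqMan qRT-PCR, normalized ACTB/GAPDH/POLR2A; gain/loss fit vs DMSO.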

[8] = read-out: Bcl-2 (BAX) gene, BAX (gene 581); experiment: LTEA_HepaRG_BAX: Life Technologies and Expression Analysis (LTEA) Assay for Bcl-2 (BAX) gene using HepaRG (AID 2283470)
How it was run: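 HepaRG (human liver), 48 h exposure, duplicate wells. 8-pt curve, half-log from 100 uM, 0.5% DMSO. BAX transcript by TaqMan qRT-PCR; ACTB/GAPDH/POLR2A normalization; gain or loss vs DMSO baseline.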

Measured: AC50

Sequence of Apoptosis regulator Bcl-2 (Homo sapiens) (P10415 whole entry, looked up): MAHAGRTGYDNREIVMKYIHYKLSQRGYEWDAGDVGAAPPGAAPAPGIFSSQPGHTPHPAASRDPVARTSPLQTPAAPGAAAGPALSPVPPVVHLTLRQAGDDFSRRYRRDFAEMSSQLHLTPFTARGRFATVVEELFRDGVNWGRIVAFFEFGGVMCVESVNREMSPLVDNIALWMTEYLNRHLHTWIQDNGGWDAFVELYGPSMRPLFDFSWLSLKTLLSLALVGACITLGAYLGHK

NC(=O)Cn1c(=O)cc(CCN2CCN(c3nccc4sccc34)CC2)c2ccc(F)cc21
active: [3] 50 µM | [5] 50 µM
not listed: [8]
inactive: all other assays above

CCCCCCCCCCCCCCCC
not listed: [8]
inactive: all other assays above

COc1ccc(C)cc1N
not listed: [8]
inactive: all other assays above

CC=Cc1ccc(O)c(OC)c1
inactive: all assays above

COCCOCCOC
active: [1] 1.39 µM | [2] 2.17 µM | [3] 0.517 µM | [5] 0.723 µM | [6] 1.05 µM | Caspase-3 (Homo sapiens) 0.423 µM | [7] 0.388 µM
inactive: [8] | BCL2L11 (gene 10018) | [4]

Cc1ccc(C(C)C)c(O)c1
inactive: all assays above

Cc1cccc([N+](=O)[O-])c1C
not listed: [8]
inactive: all other assays above

CCCCc1ccc2c(n1)[C@@H](c1ccc(OC)cc1C[C@H](C)C(=O)O)[C@H](C(=O)O)[C@H]2c1ccc2c(c1)OCO2
inactive: all assays above

FC(F)(F)C(F)(F)C(F)(F)C(F)(F)C(F)(F)C(F)(F)CCI
not listed: [8]
inactive: all other assays above

CCCCC(CC)COC(=O)CC(C(=O)OCC(CC)CCCC)S(=O)(=O)O (configuration not stated)
active: [1] 80.7 µM | [2] 81.6 µM | [6] 50 µM | Caspase-3 (Homo sapiens) 81 µM
inactive: all other assays above

CCCCCCCCCCCCCO
not listed: [8]
inactive: all other assays above

Cc1ccc(C)c(C)c1
not listed: [8]
inactive: all other assays above

CCCCCCOCCO
inactive: all assays above

COc1cc(S(=O)(=O)O)c(C)cc1N=Nc1c(O)ccc2cc(S(=O)(=O)O)ccc12
not listed: [4]
inactive: all other assays above

Cc1cc(=O)[nH]c(=S)[nH]1
inactive: all assays above

NCC1(Cc2noc(=O)[nH]2)CCCCC1
inactive: all assays above

C1CCC(SSC2CCCCC2)CC1
not listed: [8]
inactive: all other assays above

CNCc1cc(F)ccc1Oc1ccc(Cl)c(Cl)c1
active: [5] 88.3 µM
not listed: [8]
inactive: all other assays above

CCCCCCCCCCCCCCCCCC(=O)O
not listed: [8]
inactive: all other assays above

O=c1[nH]cc(F)c(=O)[nH]1
active: [4] 70.9 µM
not listed: [8]
inactive: all other assays above

Cc1c(C(=O)O)c(O)cc2c1C(=O)c1c(O)c([C@@H]3O[C@H](CO)[C@@H](O)[C@H](O)[C@H]3O)c(O)c(O)c1C2=O
not listed: [8]
inactive: all other assays above

Cc1cccc(C)c1O
not listed: [8]
inactive: all other assays above

NS(=O)(=O)c1cc2c(cc1Cl)NCNS2(=O)=O
not listed: [8]
inactive: all other assays above

Cc1ccc(C)c(O)c1C
not listed: [8]
inactive: all other assays above

Cc1ccc(Cl)cc1
not listed: [8]
inactive: all other assays above

Nc1nc(N)c2nc(CNc3ccc(C(=O)N[C@@H](CCC(=O)O)C(=O)O)cc3)cnc2n1
active: [3] 0.11 µM
not listed: [8]
inactive: all other assays above

c1cc(-c2ccncc2)ccn1
not listed: [8]
inactive: all other assays above

CC1=C(/C=C/C(C)=C/C=C/C(C)=C/CO)C(C)(C)CCC1
active: [4] 52.2 µM
not listed: [8]
inactive: all other assays above

CN[C@H]1CC[C@@H](c2ccc(Cl)c(Cl)c2)c2ccc(S(N)(=O)=O)cc21
active: [3] 23.8 µM
not listed: [8]
inactive: all other assays above

Cc1cccc(Nc2cc(Cl)nc(SCC(=O)O)n2)c1C
active: [6] 0.276 µM
not listed: [8]
inactive: all other assays above

Nc1ccccc1N
active: [2] 85.7 µM | [3] 72 µM | BCL2L11 (gene 10018) 50 µM | [4] 58.2 µM
not listed: [8]
inactive: all other assays above

OC[C@@H](O)[C@@H](O)[C@H](O)[C@H](O)CO
not listed: [8]
inactive: all other assays above

Nc1ccc(S(=O)(=O)c2ccc(N)cc2)cc1
active: [7] 12.7 µM
not listed: [8]
inactive: all other assays above

CC(=O)OCCOCCOCCOC(C)=O
not listed: [8]
inactive: all other assays above

CCCCCC(=O)O
not listed: [8]
inactive: all other assays above

CN1CCCC1=O
not listed: [8]
inactive: all other assays above

CC(=O)OC/C=C(\C)CCC=C(C)C
not listed: [8]
inactive: all other assays above

C[Si]1(C)O[Si](C)(C)O[Si](C)(C)O[Si](C)(C)O1
not listed: [8]
inactive: all other assays above

CCCCCCCCCCC
not listed: Caspase-3 (Homo sapiens) | [8]
inactive: all other assays above

O=[N+]([O-])C(CO)(CO)CO
not listed: [8]
inactive: all other assays above

Cc1nc(C)nc(N2C[C@@H](C)N(c3ccnc([C@@H](C)O)n3)[C@@H](C)C2)n1
not listed: [8]
inactive: all other assays above

CCCCCCCCCCCC(=O)OC
not listed: [8]
inactive: all other assays above

CCCCCCC(=O)OCC
not listed: [8]
inactive: all other assays above

CC1(C)CC(N=C=O)CC(C)(CN=C=O)C1 (configuration not stated)
not listed: [8]
inactive: all other assays above

C=CCc1ccc(O)c(OC)c1
not listed: [8]
inactive: all other assays above
